HP1b binding inh: inhibitors of HP1-beta chromodomain binding to methylated histone tails. P83916. AlphaScreen HP1-beta / biotin-H3K9me3 peptide binding. Potency, µM (doses to about 114 µM), for inactives: at the highest dose activity change, negative = inhibition, most hits filed as inhibitors. 390,000 tested, 0.56% active. AID 540317; further: nearly all actives have a fitted effect of over 70% in size
Target sequence (P83916 whole entry, looked up): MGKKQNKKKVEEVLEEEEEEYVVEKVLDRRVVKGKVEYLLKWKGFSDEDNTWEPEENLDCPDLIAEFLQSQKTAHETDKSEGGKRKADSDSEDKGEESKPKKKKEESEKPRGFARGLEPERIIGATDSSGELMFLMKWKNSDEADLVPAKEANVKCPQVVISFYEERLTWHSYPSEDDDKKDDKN
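AlphaScreen: HP1-beta (50 nM) preformed 30 min with biotin-H3(1-18)K9me3 peptide (50 nM) in PBS pH 7.4, 0.01% Tween-20. Compound added for 30 min at RT, then streptavidin donor/nickel chelate acceptor beads (10 ug/mL) for 30 min.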
JMJD2A Tudor: inhibitors of human JMJD2A Tudor domain; O75164; AlphaScreen JMJD2A-Tudor / H3K4me3 peptide binding; Potency, µM (top dose mostly 114 µM), for inactives: at the highest dose activity change, negative = inhibition, actives largely listed as inhibitors; 390,000 tested, 4.4% active; further: on the % scale 0 is the no-effect control and ±100 the full control effect; nearly all actives have a fitted effect of over 50% in size
L3MBTL1 block: L3MBTL1 (human) inhibition. Q9Y468. AlphaScreen L3MBTL1–H3K9me1 peptide binding. Potency, µM (titrated, usually from 57.1 µM), for inactives: top-dose activity, negative = inhibition, actives largely listed as inhibitors. 230,000 tested, 0.66% active. AID 485360; further: on the % scale 0 is the no-effect control and ±100 the full control effect; nearly all actives have a fitted effect of over 60% in size
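Displacement of a biotinylated histone H3(1-15) peptide monomethylated at Lys9 (75 nM) from L3MBTL1 (50 nM) was measured by AlphaScreen after a 30 min room-temperature compound incubation; cefsulodin titration served as intraplate control.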
G9a block: inhibitors of human histone lysine methyltransferase G9a | G9a H3K9 monomethylation, AlphaScreen, 2 h | Q96KQ7 | 350,000 tested, 8.8% active | Potency, µM (top dose mostly 102 µM), inactives show top-dose activity, negative = inhibition, usual class: inhibitors; further: on the % scale 0 is the no-effect control and ±100 the full control effect; nearly all actives have a fitted effect of over 75% in size
Target sequence (Q96KQ7 913-1193 limits assumed): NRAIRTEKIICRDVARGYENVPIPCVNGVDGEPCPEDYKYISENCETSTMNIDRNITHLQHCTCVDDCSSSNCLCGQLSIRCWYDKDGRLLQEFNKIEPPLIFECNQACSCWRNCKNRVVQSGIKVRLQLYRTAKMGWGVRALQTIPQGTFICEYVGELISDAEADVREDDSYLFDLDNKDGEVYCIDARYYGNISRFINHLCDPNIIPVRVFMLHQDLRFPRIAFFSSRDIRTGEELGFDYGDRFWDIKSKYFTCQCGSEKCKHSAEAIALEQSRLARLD
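G9a (20 nM) preincubated 15 min RT with compounds, then 500 nM biotinylated H3K9 peptide and 20 uM SAM added; 2 h RT reaction. Monomethyl-H3K9 product detected by AlphaScreen with anti-H3K9me1 antibody, streptavidin donor and anti-rabbit IgG acceptor beads.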
BAZ2B inh: inhibitors of human BAZ2B bromodomain | AlphaScreen BAZ2B-H3K14Ac peptide displacement | Q9UIF8 | 360,000 tested, 4.4% active | AID 504333 | Potency, µM (highest dose often 114 µM), for inactives: at the highest dose activity change, negative = inhibition, actives largely listed as inhibitors; further: on the % scale 0 is the no-effect control and ±100 the full control effect; nearly all actives have a fitted effect of over 60% in size
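AlphaScreen luminescence quantifies BAZ2B engagement of H3K14Ac peptide; the protein and biotinylated peptide are both at 50 nM final, buffer PBS pH 7.4 with 0.01% Tween-20, all steps at room temperature.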
Sfp PPTase inh: blocks B. subtilis Sfp PPTase activity; Q9F4F7; Potency, µM, for inactives: largest response in the series, negative = inhibition, hits mostly inhibitors; AID 1490; 310,000 tested, 3.5% active; Biochemical Sfp PPTase activity, qHTS;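 further: the enzyme is Sfp with the accession as filed and its product quenches rhodamine fluorescence; 0% = enzyme reaction without inhibitor and -100% = no enzyme wells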
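Fluorescence-quenching assay with 15 nM Sfp, 5 uM rhodamine-CoA and 12.5 uM BHQ-2-labelled ybbR peptide in pH 7.6 Hepes/MgCl2 buffer. Enzyme was pre-incubated with compound for 15 min at room temperature. Rate was taken from the 30-min fluorescence change (525/598 nm).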
Active calls of the source: *; ? = inconclusive; . = no result shown; ! = a repeat was not active; [ ] = dose if it differs, or a comment. Rows were chosen to be rich in hits. Some 12% of all compounds tested hit in one or more screens of this group. The call rests on the fitted dose curve; in most records, active means well fitted curve in the direction sought with a large enough effect; inconclusive means small, poorly fitted or top-dose-only effect, or another doubt; inactive means no such curve, though single readings can be large; an effect the other way counts as inactive or inconclusive. Potency means the concentration at half of the fitted maximal effect.

SMILES | HP1b binding inh | JMJD2A Tudor | L3MBTL1 block | G9a block | BAZ2B inh | Sfp PPTase inh
Cc1c(NC(=O)c2cc(=O)c3cc(Cl)ccc3o2)c(=O)n(-c2ccccc2)n1C | 31% | -10% | . | 2%[59 µM] | -4% | .
COc1ccc(-n2c(=O)c3c4c(sc3n3c(=S)[nH]nc23)COC(C(C)C)C4)cc1 (stereo not given) | 6% | ? | 2% | 8.9µM* | -5% | 0%
Cc1cccc(Cn2c(=O)n(-c3ccc(CC(=O)NCc4ccco4)cc3)c(=O)c3sccc32)c1 | 20% | -12% | 25% | -7% | 62% | 22µM*
Cc1cc(C)c2ccc(NN)nc2c1O | 42% | -16% | . | 32µM* | 7% | 50µM*
NNC(=O)[C@@H]1C[C@@H]1c1ccccc1 | 41% | -12% | 14% | 1%[59 µM] | -10% | -2%
O=S(=O)(NCCS(=O)(=O)N1CCN(c2cccc(Cl)c2)CC1)c1ccc(F)cc1 | 24%[57 µM] | -4% | . | 1%[59 µM] | -1% | .
Cc1cccc(-c2nc(CN3CCCC(C(=O)N4CCN(c5cc(Cl)ccc5C)CC4)C3)c(C)o2)c1 (stereo not given) | 1% | -33% | . | 14µM* | ? | .
CCC(=O)N(CCC(c1ccccc1)c1ccco1)Cc1cccs1 (stereo not given) | 31% | 1% | 2% | 30%[0.501 µM] | ? | 50µM*
CCCCCn1c(CNC(=O)c2ccc(F)cc2)nc2ccccc21 | 41% | -9% | . | -18%[59 µM] | -3% | .
CNc1ccc(Br)cc(C(=O)/C=C/c2ccc(OC)cc2)c1=O | -9% | -31% | -16% | 10µM* | 45µM* | ?
O=C1NN(c2ccccc2)C(=O)/C1=C\c1ccc2c(c1)OCO2 | 4% | ? | -4% | 50µM* | -25% | 4%
O=C(O)COc1ccccc1/C=N/n1c(C2CCCCC2)n[nH]c1=S | 1% | 25µM* | . | 8.9µM* | -5% | 50µM*
CCOc1cc(/C=N/NC(=O)c2cccnc2)ccc1O | 27% | -10% | 10% | 6% | -1% | 20%
c1ccc(Nc2ccccn2)cc1 | ? | 22µM* | . | 6%[59 µM] | 1% | 6%
O=C1CC(c2nc3ccccc3[nH]2)CN1c1ccccc1 (stereo not given) | 1% | -15% | 4% | ? | -5% | 14%
Cc1ccc(OCCNc2cc(N3CCN(CCO)CC3)ccc2[N+](=O)[O-])cc1C | ? | ? | -29% | ? | 32µM* | -28%
CN(C)c1ccc(Nc2ncnc3c2c(-c2ccccc2)cn3-c2cccc(Cl)c2)cc1 | ? | 13µM* | . | 8.9µM* | 4.5µM* | .
CCOC(=O)CSc1nc(N)c(C#N)c(-c2ccc(OC)cc2)c1C#N | 58% | 6% | 0% | 50µM* | 7% | -12%
CCOc1cc(/C=C2\C(=O)N(CCc3ccc(OC)c(OC)c3)C(C)=C2C(=O)OC)ccc1O | ? | 40µM* | -4% | ? | 50µM* | 50µM*
COc1ccccc1-c1nc(C#N)c(N2CCN(c3cccc(Cl)c3)CC2)o1 | ? | ? | -13% | 0.71µM* | 6% | -12%
Cc1ccc(NS(=O)(=O)c2ccc(F)cc2)cc1C | . | -3% | . | . | . | .
Cc1cc(S(=O)(=O)Nc2cc3c(cc2NCc2ccccc2)n(C)c(=O)n3C)ccc1F | 4% | -23% | . | 14µM* | ? | .
COc1cccc(N2C(=O)c3ccccc3C2=O)n1 | . | 6% | . | . | . | .
O=C(CSc1nc2ccccc2c2nc(-c3ccccc3)nn12)Nc1ccc(F)cc1 | 42% | -22% | . | 9%[59 µM] | -5% | .
CC1=NN(c2ccc(Cl)c(C(=O)O)c2)C(=O)/C1=C\c1ccc(-c2ccc(C(=O)O)cc2)o1 | -15% | ? | . | 8.9µM* | 50µM* | -11%
SMILES | HP1b binding inh | JMJD2A Tudor | L3MBTL1 block | G9a block | BAZ2B inh | Sfp PPTase inh
CCN(CC)S(=O)(=O)c1ccc(N2CCCC2)c(NC(=O)c2ccncc2)c1 | 49% | -20% | 1% | 32µM* | -1% | 10%
CCCCCCCCCCCCCCCC(=O)OC(CC(=O)O)C[N+](C)(C)C (stereo not given) | 20% | -27% | 11% | 32µM*! | 4% | -24%
CC(=O)N1CCc2cc(S(=O)(=O)CCC(=O)NCc3ccc(C)o3)ccc21 | -17% | -23% | . | . | -8% | 25µM*
O=C(CCNS(=O)(=O)c1cccs1)N1CCN(c2cccc(C(F)(F)F)c2)CC1 | 6% | -14% | 1% | 0%[2.33 µM] | 4% | .
CC(=O)OCC(=O)C1(O)CCC2C3CCC4=CC(=O)CCC4(C)C3(F)C(O)CC21C (stereo not given) | 21% | -8% | . | . | . | .
CC(=O)Nc1ccc(NC(=O)CSC2=NCCS2)cc1 | 58% | 3% | -3% | ? | -1% | 0%
COc1ccc(-c2csc(N(CCCN(C)C)C(=O)c3cc(OC)c(OC)c(OC)c3)n2)cc1 | 7% | -32% | -1% | ? | ? | 5%
O=C(CCc1nc2ccccc2c(=O)[nH]1)Nc1ccc(N2CCCCC2)cc1 | 5% | -9% | 0% | -40% | ? | -6%
COc1ccc(/C=C\c2cc(OC)c(OC)cc2CC[N+](C)(C)C)cc1OC | 2% | -24% | -8% | 13µM* | -28% | 1%
COCc1nnc(NS(=O)(=O)c2ccc(F)cc2)s1 | 39% | 3% | 4% | -120% | -8% | 5%
CC(C)CNS(=O)(=O)c1ccc(CCC(=O)N2CCN(c3ccc(F)cc3)CC2)cc1 | 36% | 2% | -4% | -47% | -11% | 10%
CC(C)c1ccc(NC(=S)NNC(=O)c2cccnc2)cc1 | 14% | -24% | -3% | 32µM* | 2% | 21%
COC(=O)c1cn[nH]c1NC(=S)Nc1ccc(Cl)c(Cl)c1 | 5% | -2% | . | 5%[59 µM] | 5% | 56µM*
Cc1sc2ncn(CC(=O)Nc3ccc(C(C)C)cc3)c(=O)c2c1S(=O)(=O)N1CCN(c2ncccn2)CC1 | 10% | -22% | . | -30%[59 µM] | -5% | .
O=C1CCC(C2CCc3cc(O)ccc3C2)C1 (stereo not given) | 34% | -8% | . | . | . | .
CCOc1ccccc1Nc1nc(-c2cccc(Cl)c2)c2c(n1)-c1ccccc1OC2 | -33% | 56µM* | . | 25µM* | ? | .
COc1cccc(OC)c1C(=O)N1CCN(Cc2ccc3c(c2)OCO3)CC1 | 45µM* | 5µM* | 2% | 14µM* | 50µM* | -18%
Cc1ccc(Cl)cc1NC(=O)c1cnn2c(C(F)F)cc(-c3ccccc3)nc12 | 46% | -17% | . | 0%[59 µM] | -10% | .
Cc1ccccc1Cn1nnc(-c2ccc(F)cc2)n1 | 155% | 97% | . | 248% | 158% | 0%
CCc1cccc(C)c1NC(=O)C1=C(C)C(=O)OC12CCC(C)CC2 (stereo not given) | 25% | 0% | . | 9%[59 µM] | -7% | .
